What all share (test): NCI-60 one-dose screen, 48 h (100 = growth as untreated, 0 = no growth, -100 = all killed)
What all share (settings): 10 µM unless noted

Test [1] relates to HCT-15 colon.
Test [2] concerns SNB-75 CNS.
Test [3] has as its system SNB-19 CNS.
Test [4] concerns U251 CNS.
For test [5], the system named is PC-3 prostate.
Test [6] deals with SK-MEL-5 melanoma.
Test [7] relates to UACC-62 melanoma.
In test [8] the test system is LOX IMVI melanoma.
In test [9] the test system is SK-MEL-28 melanoma.
Test [10] deals with SK-MEL-2 melanoma.
For test [11], the system named is EKVX NSCLC.
Test [12] deals with UO-31 renal.
Test [13] deals with TK-10 renal.
Test [14] relates to ACHN renal.
Test [15] deals with CAKI-1 renal.
Test [16] deals with A498 renal.
Test [17] relates to CCRF-CEM leukemia.
Test [18] relates to SN12C renal.
For test [19], the system named is MOLT-4 leukemia.

Where “and” joins values, the source holds several entries; their conditions need not be identical. Equal entries are not always repeated. About 83,000 compounds went through this panel and 20% of them were active in at least one assay; those are over-represented in the sample as a whole.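 Growth was measured after 48 h exposure to one concentration of compound in 96-well plates. Values under 10 count as active.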 Calls of active or inactive are those of the source.

With `CCCCCN(CCCCC)CC(O)c1cc2c(c3ccccc13)CCCC2` (configuration not stated), the growth in test [1] was 52.2% (inactive) and 52.1% (inactive); in [2] it was 86.9% (inactive) and 70.7% (inactive); in test [3], 88.3% (inactive) and 83.6% (inactive); in test [4], 63% (inactive) and 62% (inactive); in test [5], 35.7% (inactive) and 57.9% (inactive); in [6], 61.1% (inactive) and 36.3% (inactive). Moreover, the growth in test [7] is 25.4% (inactive) and 58.2% (inactive); in test [8] it was 43.1% (inactive) and 40.8% (inactive); in test [9] it was 89.1% (inactive) and 57.1% (inactive); in test [10], 79.1% (inactive) and 97.2% (inactive); in test [11] it was 77.9% (inactive) and 46% (inactive); in [12], 39.7% (inactive) and 44.7% (inactive). Also, the growth is 87.5% (inactive) and 73.4% (inactive) in [13]; 55.8% (inactive) and 49% (inactive) in test [14]; 34.5% (inactive) and -32% (active) in test [15]; 108% (inactive) and 39.3% (inactive) in test [16]; 52.9% (inactive) and 57.2% (inactive) in [17].
With `Cc1ccc(/C=N/Nc2ccccn2)s1`, the growth in test [7] was 74.5% [100 µM] (inactive) and 87.7% [100 µM] (inactive).
With `COC(=O)C(=O)C(C(=O)C(=O)Nc1ccccc1OC)c1nc2ccc([N+](=O)[O-])cc2[nH]c1=O` (configuration not stated), the growth in test [7] is 41.9% [100 µM] (inactive) and 22.7% [100 µM] (inactive); in test [13] it was 121% [100 µM] (inactive) and 68% [100 µM] (inactive).
In the case of `CCO/C=N\C1=C(C#N)SC2=N/C(=C\c3ccc(OC)cc3)C(=O)N21`, in [7], the growth is 71.9% [100 µM] (inactive) and 70.7% [100 µM] (inactive).
For the compound `CC1(C)Oc2ccc3c(=O)cc(-c4ccc(F)cc4)oc3c2C1C(=O)O` (configuration not stated), the growth is 78.1% [100 µM] (inactive) and 87.8% [100 µM] (inactive) in test [7]; 100% [100 µM] (inactive) and 99.3% [100 µM] (inactive) in test [13].
As to `c1ccc2c(CC3=NCCN3)cccc2c1`, the growth was 104% (inactive) and 106% (inactive) in test [1]; 92.9% (inactive) and 105% (inactive) in test [2]; 107% (inactive) and 104% (inactive) in test [3]; 94.6% (inactive) and 100% (inactive) in test [4]; 103% (inactive) and 96.2% (inactive) in test [5]; 92.7% (inactive) and 108% (inactive) in [6]. Moreover, the growth in test [7] is 108% (inactive) and 106% (inactive); in [9], 109% (inactive) and 107% (inactive); in test [10], 132% (inactive) and 110% (inactive); in test [11], 113% (inactive) and 102% (inactive); in test [18], 103% (inactive) and 107% (inactive); in test [12], 97.6% (inactive) and 98.7% (inactive). Moreover, the growth is 114% (inactive) and 108% (inactive) in test [13]; 102% (inactive) and 116% (inactive) in test [14]; 92.9% (inactive) in [15]; 90.3% (inactive) and 81.4% (inactive) in test [16]; 99.8% (inactive) in [17]; 113% (inactive) and 108% (inactive) in test [19].
Take `O=C(Cc1cccc2ccccc12)N/N=C/c1ccc2c(c1)CCC2`: the growth in test [1] is 56.6% (inactive); in test [3], 92.1% (inactive); in test [4] it was 69.9% (inactive); in [5], 74.2% (inactive); in test [6], 80.6% (inactive); in test [7], 54.3% (inactive). The growth in test [8] was 69.6% (inactive); in [9] it was 81.4% (inactive); in test [10], 84.6% (inactive); in test [11], 78.8% (inactive); in [18], 84% (inactive); in [12], 63.3% (inactive). Further, the growth in test [13] is 89.4% (inactive); in test [14], 83.4% (inactive); in [15], 66.1% (inactive); in test [16], 72.7% (inactive); in test [17] it was 65.2% (inactive); in test [19], 47.9% (inactive).
With `CCN(CC)C(=O)c1cccnc1`, the growth was 106% (inactive) in test [1]; 105% (inactive) in test [3]; 96.2% (inactive) in [4]; 100% (inactive) in [5]; 103% (inactive) in [6]; 105% (inactive) in [7]. In addition, the growth in test [8] was 100% (inactive); in test [9], 111% (inactive); in test [10], 108% (inactive); in test [11] it was 112% (inactive); in test [18], 106% (inactive); in test [12] it was 116% (inactive). Moreover, the growth in test [13] is 97.8% (inactive); in test [14], 107% (inactive); in test [15], 97.4% (inactive); in test [16], 114% (inactive); in test [17], 97.4% (inactive).
In the case of `Nc1cc2c(cc1N)-c1ccccc1C2`, the growth in test [1] was 85.9% (inactive) and 94.3% (inactive); in test [2], 71.4% (inactive) and 91.6% (inactive); in test [3], 97.7% (inactive) and 115% (inactive); in [4], 89.9% (inactive) and 89.5% (inactive); in [5], 85% (inactive) and 105% (inactive); in test [6], 95.7% (inactive) and 97.1% (inactive). In addition, the growth in test [7] is 85.3% (inactive) and 109% (inactive); in test [8] it was 97.5% (inactive) and 93.3% (inactive); in test [9], 115% (inactive) and 116% (inactive); in test [10], 86.3% (inactive) and 111% (inactive); in test [11] it was 67.1% (inactive) and 68% (inactive); in test [18] it was 75.7% (inactive) and 101% (inactive). Moreover, the growth in test [12] is 58.8% (inactive) and 73.1% (inactive); in [13], 108% (inactive); in [14], 82.6% (inactive) and 88.3% (inactive); in test [15] it was 56.8% (inactive) and 79.8% (inactive); in test [17] it was 18.9% (inactive) and 30.8% (inactive); in test [19], 57.3% (inactive) and 79.8% (inactive).
Take `OC(COc1cccc2ccccc12)CN1CCN(c2ccc(Cl)cc2)CC1` (configuration not stated): the growth in test [1] was 87.4% (inactive) and 101% (inactive); in test [2] it was 73.7% (inactive) and 88% (inactive); in [3], 87.6% (inactive) and 90.2% (inactive); in test [4], 69.9% (inactive) and 108% (inactive); in test [5], 88.4% (inactive); in [6], 87.6% (inactive) and 102% (inactive). Besides, the growth in test [7] was 98% (inactive) and 85% (inactive); in test [8], 86.3% (inactive) and 82.2% (inactive); in test [9] it was 107% (inactive) and 114% (inactive); in [10] it was 103% (inactive) and 98.8% (inactive); in test [11] it was 108% (inactive) and 94.9% (inactive); in [12], 80.2% (inactive) and 63.6% (inactive). For the same compound, the growth is 70.8% (inactive) and 101% (inactive) in [13]; 68.6% (inactive) and 102% (inactive) in test [14]; 85.5% (inactive) in [15]; 92.3% (inactive) and 77% (inactive) in test [16]; 83.3% (inactive) in [17]; 110% (inactive) in [19].
Regarding `COc1cc(Oc2c(C)c(Cl)c(OC)c(Cl)c2OC)c2c(c1Cl)COC2=O`, the growth in test [7] is -38% [100 µM] (active) and -9.28% [100 µM] (active); in [13] it was 20.3% [100 µM] (inactive) and 9.52% [100 µM] (active).
For the compound `O=[N+]([O-])c1ccccc1N(S(=O)(=O)c1ccccc1)S(=O)(=O)c1ccccc1`, the growth in test [1] is 105% (inactive) and 90.4% (inactive); in [2], 96.2% (inactive); in test [3], 107% (inactive) and 98.6% (inactive); in test [4] it was 91.5% (inactive) and 87.8% (inactive); in test [5], 80.3% (inactive) and 77.7% (inactive); in test [6] it was 110% (inactive). The growth in [7] was 76.1% (inactive) and 66% (inactive); in test [8], 98.7% (inactive) and 84.7% (inactive); in test [9], 115% (inactive) and 111% (inactive); in test [10] it was 106% (inactive); in [11], 102% (inactive) and 85.1% (inactive); in test [12], 86.7% (inactive) and 67% (inactive). Also, the growth in test [13] was 93.3% (inactive) and 97.1% (inactive); in test [14] it was 102% (inactive) and 93.4% (inactive); in test [15], 79.4% (inactive) and 56.3% (inactive); in test [16], 86.9% (inactive) and 98.6% (inactive); in [17] it was 53.7% (inactive) and 105% (inactive).
As to `COC(=O)C1CCC(=O)N1CN(C(C)=O)c1cccc(O)c1` (configuration not stated), the growth in test [7] is 74.6% [100 µM] (inactive) and 102% [100 µM] (inactive).
